Here are results for 12 compounds from PubChem BioAssay (Tox21).

Structures are written as SMILES. Values without a mark were called inactive. Calls of active or inactive are those of the source. Unless noted, calls come from the whole dose curve; as a rule, active = well fitted curve in the direction sought with a large enough effect in the repeat runs; inconclusive = weak or mixed curves; inactive = no such curve, though single readings can be large; an effect the other way counts as inactive or inconclusive.

Assay [1] in a line: qHTS assay for small molecules that induce genotoxicity in human embryonic kidney cells expressing luciferase-tagged ATAD5 (AID 651632). Note: nearly all actives have a fitted effect of over 15% in size. In outline: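 Cells were seeded at 2,000 per well, dosed with compound, and incubated 16 hr at 37C in 5% CO2. Luciferase activity was then quantified after a 30 min room-temperature incubation with Amplite.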
(In general: qHTS replaces the single test concentration by a dilution series.)

Assay [2] is described as follows: qHTS assay for small molecule agonists of the p53 signaling pathway - cell viability (AID 651633; calls by dose curve; note: nearly all actives have a fitted effect of over 30% in size; note: potency is the fitted concentration of half-maximal effect). The method, boiled down: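 p53RE-bla cells, seeded at 4,000 per well and rested 5 h at 37 C/5% CO2, received compounds in DMSO for 16 h at 37 C. CellTiter-Glo was then added, and luminescence was read after 30 min at room temperature to gauge cytotoxicity.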
Assay [3] can be described thus: qHTS assay for small molecules that induce genotoxicity in human embryonic kidney cells expressing luciferase-tagged ATAD5 - cell viability (AID 651634; calls by dose curve; note: nearly all actives have a fitted effect of over 25% in size; note: potency is the fitted concentration of half-maximal effect). In outline: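 Cells (HEK293T, luciferase-tagged ATAD5) are seeded at 2,000 per well, dosed with compound or DMSO vehicle, and incubated 15.5 hr at 37C and 5% CO2. CellTiter-Fluor is added for 30 min before fluorescence is measured.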

Assay [4] can be described thus: qHTS assay for small molecule disruptors of the mitochondrial membrane potential - cell viability (AID 720634; calls by dose curve; note: nearly all actives have a fitted effect of over 20% in size; note: potency is the fitted concentration of half-maximal effect). In outline:
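Cytotoxicity was measured by ATP quantitation in HepG2 wells that had first been treated with compound for 1 hr and stained with m-MPI dye; CellTiter-Glo incubation was 30 min at room temperature.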

A short description of assay [5]: qHTS assay to test for compound auto fluorescence at 590 nm (red) in HepG2 cells (AID 720674). The method, boiled down:
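Intrinsic compound fluorescence in the red window (Ex/Em 540/590 nm) is measured in attached HepG2 cells exposed for 1 hr, DMSO vehicle as baseline, benchmarked to Rose Bengal sodium.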

A short description of assay [6]: qHTS assay to test for compound auto fluorescence at 535 nm (green) in HepG2 cells (AID 720675).
The nature of assay [7]: qHTS assay to test for compound auto fluorescence at 590 nm (red) in HEK293 cells (AID 720679). The method, boiled down:
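Red channel, Ex/Em 540/590nm; signal expressed as equivalency to Rose Bengal sodium. HEK293, 2,000 cells/well, 10% dialyzed FBS; 23 nL compound pinned after 4-5 hr attachment; overnight 37C/5% CO2 before reading.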

Assay [8] in a line: qHTS assay to test for compound auto fluorescence at 535 nm (green) in HEK293 cells (AID 720680).
Assay [9] can be described thus: qHTS assay to test for compound auto fluorescence at 460 nm (blue) in HEK293 cell free culture (AID 720681). The method, boiled down:
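Test compounds were pinned into cell-free culture medium (DMEM with 10% FBS) and fluorescence was read directly at Ex/Em 405/460 nm. Signals were expressed as fluorescence equivalents of triamterene, with DMSO vehicle as control.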

Assay [10] is described as follows: qHTS assay to test for compound auto fluorescence at 590 nm (red) in HEK293 cell free culture (AID 720683). The method, boiled down: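 Tox21 10K library compounds were pinned into cell-free DMEM with 10% FBS and fluorescence was read at excitation 540 nm. Activity is expressed as Rose Bengal sodium equivalency.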
Assay [11] is described as follows: qHTS assay to test for compound auto fluorescence at 590 nm (red) in HepG2 cell free culture (AID 720684). In outline: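 Readout: intrinsic compound fluorescence at 590 nm emission after 540 nm excitation, scaled to Rose Bengal sodium. Matrix was cell-free MEM with 10% FBS; DMSO vehicle wells served as control.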
A short description of assay [12]: qHTS assay to test for compound auto fluorescence at 460 nm (blue) in HepG2 cell free culture (AID 720685). The method, boiled down:
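Cell-free plates of MEM plus 10% FBS received 23 nL compound or DMSO vehicle; blue-channel (405/460 nm) intensity scored against triamterene as reference fluorophore.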

Assay [13] can be described thus: qHTS assay to test for compound auto fluorescence at 535 nm (green) in HepG2 cell free culture (AID 720686).
Assay [14] in a line: qHTS assay to test for compound auto fluorescence at 460 nm (blue) in HepG2 cells (AID 720687). In outline: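 Cells (2,000/well in MEM with 10% FBS) attached overnight at 37 C, then were exposed to compound or DMSO for 1 hr at 37 C, 5% CO2. Fluorescence read at Ex/Em 405/460 nm, expressed as triamterene-equivalent signal.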
Assay [15] addresses Glucocorticoid receptor (Homo sapiens) (UniProt P04150). Nature of the assay: qHTS assay to identify small molecule agonists of the glucocorticoid receptor (GR) signaling pathway (AID 720691; active = well fitted activation curve with a large enough effect in the signal ratio in the repeat runs, not every such curve was filed as active; inconclusive = weak or mixed curves, or effect the other way; inactive = no such curve, though single readings can be large or run the other way; the % refers to the signal ratio; note: potency is the fitted concentration of half-maximal effect). In outline: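 Steps: seed GR-bla HeLa cells, incubate 4 h at 37 C/5% CO2; pin-transfer DMSO-dissolved compounds; incubate 18 h at 37 C; add LiveBLAzer B/G FRET substrate; after 2 h at room temperature, measure fluorescence.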

The nature of assay [16]: qHTS assay to test for compound auto fluorescence at 460 nm (blue) in HEK293 cells (AID 720678). In outline: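 Blue read-out at excitation 405 nm and emission 460 nm follows overnight compound exposure of HEK293 cells at 37C in 5% CO2. Activity is given as auto fluorescence equivalency to triamterene.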
The nature of assay [17]: qHTS assay to test for compound auto fluorescence at 535 nm (green) in HEK293 cell free culture (AID 720682). In outline: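 Intrinsic compound fluorescence is measured in culture medium containing 10% FBS, with excitation at 485 nm and detection at 535 nm, referenced to fluorescein.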
The nature of assay [18]: qHTS assay for small molecule disruptors of the mitochondrial membrane potential (AID 720635). Note: potency is the fitted concentration of half-maximal effect. The method, boiled down:
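HepG2 cells (2,000/well) attached overnight at 37C, then took compound for 1 hr at 37C, 5% CO2. Mito-MPS dye was added for 30 min; fluorescence was read at 490/535 nm (monomers) and 540/590 nm (aggregates).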

For assay [19], the target named is Glucocorticoid receptor (Homo sapiens) (UniProt P04150). Nature of the assay: qHTS assay to identify small molecule antagonists of the glucocorticoid receptor (GR) signaling pathway (AID 720692; active = well fitted inhibition curve with a large enough effect in the signal ratio in the repeat runs, not every such curve was filed as active; inconclusive = weak or mixed curves, or effect the other way; inactive = no such curve, though single readings can be large or run the other way; the % refers to the signal ratio; note: potency is the fitted concentration of half-maximal effect). The method, boiled down: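 Antagonism was scored as loss of dexamethasone-driven (5 nM final) reporter signal in HeLa cells bearing a glucocorticoid response element–beta-lactamase construct, after 18 h compound exposure at 37 C and 2 h FRET substrate loading.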
% is set by controls: 0 for no effect and ±100 for the full control effect.

Chain of Glucocorticoid receptor (Homo sapiens) (P04150 whole entry, looked up): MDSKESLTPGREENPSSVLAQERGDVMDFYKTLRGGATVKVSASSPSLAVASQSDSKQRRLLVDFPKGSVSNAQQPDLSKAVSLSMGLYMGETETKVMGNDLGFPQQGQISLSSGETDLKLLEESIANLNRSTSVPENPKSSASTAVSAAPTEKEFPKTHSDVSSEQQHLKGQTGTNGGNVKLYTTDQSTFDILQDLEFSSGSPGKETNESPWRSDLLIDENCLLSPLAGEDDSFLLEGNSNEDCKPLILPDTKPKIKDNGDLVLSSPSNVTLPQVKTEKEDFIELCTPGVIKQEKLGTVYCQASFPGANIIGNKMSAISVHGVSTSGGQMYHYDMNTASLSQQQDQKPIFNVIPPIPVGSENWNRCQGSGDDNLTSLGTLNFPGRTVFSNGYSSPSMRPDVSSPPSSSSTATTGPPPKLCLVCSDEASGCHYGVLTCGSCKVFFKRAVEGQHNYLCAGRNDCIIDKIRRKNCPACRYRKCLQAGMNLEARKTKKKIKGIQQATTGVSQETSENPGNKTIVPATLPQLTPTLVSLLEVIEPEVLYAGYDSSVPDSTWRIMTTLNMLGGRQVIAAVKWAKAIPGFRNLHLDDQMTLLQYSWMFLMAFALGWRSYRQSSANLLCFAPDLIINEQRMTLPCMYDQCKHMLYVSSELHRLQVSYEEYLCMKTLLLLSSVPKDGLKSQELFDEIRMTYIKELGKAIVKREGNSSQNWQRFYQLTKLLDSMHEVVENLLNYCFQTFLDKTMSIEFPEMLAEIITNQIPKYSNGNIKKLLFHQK

In the case of `CCCCc1cc2ccccc2c(OCCN(C)C)n1`, the Potency result in [1], in assay [2], in assay [3] and in assay [4] was “inactive” throughout. In assay [5], the fluorescence, relative to Rose Bengal is 0.0286% [at 18.6 µM]. In addition, the fluorescence, % of fluorescein control in assay [6] was 0.0129% [at 18.6 µM]; in assay [13] it was 0.0394% [at 18.6 µM]. Further, the fluorescence, % of fluorescent control was -0.0036% [at 18.6 µM] in assay [7]; -0.0502% [at 18.6 µM] in [9]; 0.0019% [at 18.6 µM] in [10]; -0.0015% [at 18.6 µM] in assay [12]; -0.0043% [at 18.6 µM] in [14]. Moreover, the fluorescence, % of fluorescein in assay [8] is -0.0691% [at 18.6 µM]. In addition, the fluorescence, % of Rose Bengal in [11] was 0.586% [at 18.6 µM]. Moreover, the Potency in assay [15] is 1.02 µM (active).
For the compound `CCc1nn(C2CCCCC2)c2cc(C3(C#N)CCC(C(=O)O)CC3)ccc12` (centres undefined), the Potency result in assay [1], in assay [2], in [16], in [9], in assay [12] and in [14] was “inactive” each time. In assay [3], the Potency is 27.3 µM (active). The call in assay [5], in [6], in [7], in assay [8], in assay [10] and in [11] was inactive. Also, in assay [13], the outcome was inactive.
In the case of `CC(=O)/C=C/C1C(C)=CCCC1(C)C` (centres undefined), the Potency result in assay [1], in assay [2], in [3], in assay [4], in [16] and in assay [9] was “inactive” in each case. Further, the Potency entry in assay [12] and in assay [14] was “inactive” in each case. Also, the outcome in [5], in assay [6], in assay [8], in assay [17], in [10] and in assay [11] was inactive. Also, in assay [13], the compound was called inactive.
As for `Cc1cc(C)c(S(=O)(=O)O)cc1N=Nc1cc(S(=O)(=O)O)c2ccccc2c1O`, the Potency entry in [1], in assay [2], in assay [4], in assay [16], in [9] and in assay [12] was “inactive” each time. In addition, the Potency in assay [3] is 48.6 µM (active). The call in assay [5], in [6], in [7], in assay [10], in [11] and in [13] was inactive.
Regarding `CC(=O)c1c(C)c([N+](=O)[O-])c(C(C)(C)C)c([N+](=O)[O-])c1C`, the Potency result in [1], in assay [2], in assay [3], in assay [16], in assay [9] and in assay [12] was “inactive” in each case. Moreover, in [19], the Potency entry is “inactive”. The Potency in [18] was 54.5 µM (active). The result in [5], in [6], in assay [7], in assay [8], in [17] and in assay [11] was inactive. Also, in [13], the outcome was inactive.
`COc1cc(C(C)(C)C)c(O)c(C(C)(C)C)c1`: the Potency result in assay [1], in [2], in [3], in [9], in assay [12] and in assay [14] was “inactive” each time. The Potency entry in assay [15] and in assay [19] was “inactive” each time. For the same compound, in assay [18], the Potency is 27.3 µM (active). Further, the compound was classed as inactive in assay [5], in assay [6], in assay [7], in assay [17], in assay [10] and in assay [11]. The compound was called inactive in assay [13].
For `CN1CCC(=C2c3ccccc3CCc3sccc32)CC1`, the Potency result in assay [1], in [2], in assay [3], in [4], in assay [16] and in assay [14] was “inactive” in each case. In [15], the Potency result is “inactive”. Also, the result in assay [5], in assay [6], in [7], in assay [8], in assay [17] and in assay [10] was inactive. Also, the outcome in assay [11] was inactive.
On to `CC(C(=O)O)c1ccc(C(=O)c2ccccc2)s1` (centres undefined), for which the Potency result in [1], in assay [2] and in assay [3] was “inactive” each time. The fluorescence, relative to Rose Bengal in assay [5] is -0.233% [at 18.6 µM]. For the same compound, the fluorescence, % of triamterene in [16] was 0.0309% [at 18.6 µM]. In [8], the fluorescence, % of fluorescein was 0.0614% [at 18.6 µM]. In assay [17], the activity change is -0.0099% [at 18.6 µM]. Also, the values for the fluorescence, % of fluorescent control in assay [10], in [12] and in [14] were -0.0875% [at 18.6 µM], -0.006% [at 18.6 µM] and 0.0098% [at 18.6 µM], respectively. Further, in assay [11], the fluorescence, % of Rose Bengal was 0.261% [at 18.6 µM].
As to `CN(C)CC[C@@H](c1ccc(Br)cc1)c1ccccn1`, the Potency entry in [1], in [2], in [3], in assay [4], in assay [18] and in assay [16] was “inactive” each time. Further, the Potency entry in [9] and in assay [12] was “inactive” each time. Further, the compound was classed as inactive in [5], in assay [7], in assay [8], in [17], in [11] and in assay [13].
Turning to `NC(N)=NN=C(/C=C/c1ccc([N+](=O)[O-])o1)/C=C/c1ccc([N+](=O)[O-])o1`, the Potency in [2] was 2.37 µM (active); in assay [3], 10.6 µM (active); in [4], 18.8 µM (active); in [18] it was 2.66 µM (active); in assay [15], 6.74 µM [inconclusive] (active). In addition, the compound was called inactive in assay [5], in assay [6], in assay [7], in [8], in assay [17] and in assay [10]. Moreover, the result in assay [11] was inactive. The Potency result in assay [16], in assay [9] and in assay [14] was “inactive” throughout.
As to `CC(C)(C)c1cc(CO)cc(C(C)(C)C)c1O`, the Potency entry in assay [1], in [2], in assay [4], in [12] and in assay [14] was “inactive” throughout. The Potency in assay [18] is 49.5 µM (active); in [19], 44.5 µM (active). In addition, the result in [5], in [7], in [8], in assay [17], in assay [10] and in assay [11] was inactive.
`Cn1c(NCCN(CCO)CCCc2ccc([N+](=O)[O-])cc2)cc(=O)n(C)c1=O`: the Potency entry in [1], in assay [3], in [4], in assay [16], in [9] and in assay [12] was “inactive” each time. Also, the Potency entry in assay [14] and in assay [19] was “inactive” throughout. Also, the outcome in [5], in [6], in [7], in assay [8], in [10] and in [11] was inactive.
